Measured values from the supplement of paper PMC10849652.
The full data set covers some 8,800 targets. This sample favours those with a hit. About 0.5% of all pairs of compound and target were hits. A number with no mark means an inactive call.

Experiments:
Experiment in all cases: log2 fold change, soluble protein after heating vs DMSO (PISA); higher = thermal stabilisation; K562 lysate, 10 uM; active = over 0.2 and 3.5 SD of the protein, either way, in both replicates (recomputed)
[1] = compound: C1=CC=C(C=C1)[C@H](COC2=CC3=C(C=C2)NC(=O)N3)NC(=O)C4=CC=CN(C4=O)CC5=CC(=C(C=C5)F)F
Procedure, shortened: (§1)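 Thermal stability, expressed as log-two fold change relative to solvent controls, is given from duplicates. Crude K562 extract in PBS pH 7.4 with 1 mM MgCl2, at 1 mg/mL protein, was treated with 10 μM compound for 30 min and heated in aliquots for 3 min across 48°C-58°C. After pooling, adjustment to 0.5% NP-40 at 4°C and centrifugation at 21,000xg for 90 min, supernatant protein was measured by TMTpro 16plex LC-MS/MS with channel sums equalised.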

[2] = compound: CC1=C(SC2=C1C(=N[C@H](C3=NN=C(N32)C)CC(=O)N)C4=CC=C(C=C4)Cl)C
Procedure, shortened: as §1

[3] = compound: CC1=C2C(=CC=C1)N=C(N(C2=O)C3=CC=CC=C3C)CN4C=NC5=C(N=CN=C54)N
Procedure, shortened: as §1

[4] = compound: Cc1sc2c(c1C)C(c1ccc(Cl)cc1)=N[C@@H](CC(=O)OC(C)(C)C)c1nnc(C)n1-2
Procedure, shortened: as §1

[5] = compound: c1ccc([C@@H]2C[C@H]2NC2CCNCC2)cc1
Procedure, shortened: as §1

UniProt P52701, sequence (P52701 whole entry, looked up): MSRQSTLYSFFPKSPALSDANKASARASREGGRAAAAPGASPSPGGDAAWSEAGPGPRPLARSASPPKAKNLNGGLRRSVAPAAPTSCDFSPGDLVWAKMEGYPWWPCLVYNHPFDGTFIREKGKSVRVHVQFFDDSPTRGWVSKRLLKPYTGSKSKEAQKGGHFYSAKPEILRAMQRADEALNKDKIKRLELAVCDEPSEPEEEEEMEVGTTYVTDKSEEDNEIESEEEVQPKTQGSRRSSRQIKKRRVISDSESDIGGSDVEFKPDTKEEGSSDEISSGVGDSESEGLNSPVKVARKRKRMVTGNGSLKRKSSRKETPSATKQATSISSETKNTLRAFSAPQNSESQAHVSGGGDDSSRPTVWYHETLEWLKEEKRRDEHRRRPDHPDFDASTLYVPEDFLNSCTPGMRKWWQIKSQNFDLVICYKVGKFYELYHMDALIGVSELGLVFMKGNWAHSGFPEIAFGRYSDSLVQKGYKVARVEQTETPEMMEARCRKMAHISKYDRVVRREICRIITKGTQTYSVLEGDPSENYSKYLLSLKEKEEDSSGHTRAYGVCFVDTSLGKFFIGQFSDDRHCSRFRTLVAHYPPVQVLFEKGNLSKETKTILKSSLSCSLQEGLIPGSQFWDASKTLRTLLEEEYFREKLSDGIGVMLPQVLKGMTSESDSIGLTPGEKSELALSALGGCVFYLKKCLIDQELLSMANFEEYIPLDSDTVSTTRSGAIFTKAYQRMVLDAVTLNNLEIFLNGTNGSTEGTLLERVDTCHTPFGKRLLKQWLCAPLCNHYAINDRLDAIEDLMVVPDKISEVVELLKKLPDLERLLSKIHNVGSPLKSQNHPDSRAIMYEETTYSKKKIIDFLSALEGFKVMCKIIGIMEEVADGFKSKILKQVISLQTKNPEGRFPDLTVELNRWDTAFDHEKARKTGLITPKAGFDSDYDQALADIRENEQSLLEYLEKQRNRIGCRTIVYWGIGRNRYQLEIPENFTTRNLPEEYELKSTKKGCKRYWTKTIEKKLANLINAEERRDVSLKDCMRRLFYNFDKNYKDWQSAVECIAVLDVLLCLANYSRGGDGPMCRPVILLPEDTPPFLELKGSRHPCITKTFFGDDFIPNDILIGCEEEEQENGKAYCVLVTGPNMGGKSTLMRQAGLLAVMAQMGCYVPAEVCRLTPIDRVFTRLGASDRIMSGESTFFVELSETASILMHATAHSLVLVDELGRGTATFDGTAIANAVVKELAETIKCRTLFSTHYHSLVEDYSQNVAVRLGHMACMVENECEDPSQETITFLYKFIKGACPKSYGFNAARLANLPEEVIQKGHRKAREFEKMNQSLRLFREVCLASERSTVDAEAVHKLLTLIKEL
UniProt O94776, sequence (O94776 whole entry, looked up): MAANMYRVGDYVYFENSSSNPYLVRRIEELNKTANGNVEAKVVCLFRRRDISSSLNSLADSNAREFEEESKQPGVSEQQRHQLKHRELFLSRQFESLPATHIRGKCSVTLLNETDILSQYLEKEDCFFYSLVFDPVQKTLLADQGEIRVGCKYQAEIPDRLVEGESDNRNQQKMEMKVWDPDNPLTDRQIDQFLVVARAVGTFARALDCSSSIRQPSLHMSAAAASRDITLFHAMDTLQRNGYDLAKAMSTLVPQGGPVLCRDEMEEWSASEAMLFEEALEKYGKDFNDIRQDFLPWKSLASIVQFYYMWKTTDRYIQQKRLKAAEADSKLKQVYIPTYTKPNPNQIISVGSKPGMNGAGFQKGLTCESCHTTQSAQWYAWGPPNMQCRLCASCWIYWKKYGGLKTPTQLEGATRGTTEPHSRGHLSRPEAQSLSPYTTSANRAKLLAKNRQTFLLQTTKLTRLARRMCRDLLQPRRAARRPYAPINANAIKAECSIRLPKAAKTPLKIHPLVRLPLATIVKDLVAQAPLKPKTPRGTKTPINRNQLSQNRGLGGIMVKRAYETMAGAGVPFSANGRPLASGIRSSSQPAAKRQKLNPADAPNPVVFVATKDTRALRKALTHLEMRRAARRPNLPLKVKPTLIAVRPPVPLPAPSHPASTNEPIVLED
UniProt Q9BTC8, sequence (Q9BTC8 whole entry, looked up): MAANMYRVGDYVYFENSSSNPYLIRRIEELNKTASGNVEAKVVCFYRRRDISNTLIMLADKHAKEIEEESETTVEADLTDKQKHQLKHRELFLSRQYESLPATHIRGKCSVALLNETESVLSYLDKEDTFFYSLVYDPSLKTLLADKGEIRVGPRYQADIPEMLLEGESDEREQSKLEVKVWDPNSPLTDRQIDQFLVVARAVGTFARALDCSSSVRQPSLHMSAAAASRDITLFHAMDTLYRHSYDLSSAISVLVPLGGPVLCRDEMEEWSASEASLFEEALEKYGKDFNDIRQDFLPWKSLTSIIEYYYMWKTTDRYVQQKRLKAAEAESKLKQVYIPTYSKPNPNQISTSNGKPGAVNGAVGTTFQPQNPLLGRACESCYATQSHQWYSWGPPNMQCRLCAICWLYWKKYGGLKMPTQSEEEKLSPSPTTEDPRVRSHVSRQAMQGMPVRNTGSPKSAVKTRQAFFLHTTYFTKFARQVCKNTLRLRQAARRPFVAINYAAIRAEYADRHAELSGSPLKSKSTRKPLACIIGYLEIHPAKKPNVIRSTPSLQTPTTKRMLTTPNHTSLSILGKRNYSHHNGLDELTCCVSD
UniProt P22059, sequence (P22059 whole entry, looked up): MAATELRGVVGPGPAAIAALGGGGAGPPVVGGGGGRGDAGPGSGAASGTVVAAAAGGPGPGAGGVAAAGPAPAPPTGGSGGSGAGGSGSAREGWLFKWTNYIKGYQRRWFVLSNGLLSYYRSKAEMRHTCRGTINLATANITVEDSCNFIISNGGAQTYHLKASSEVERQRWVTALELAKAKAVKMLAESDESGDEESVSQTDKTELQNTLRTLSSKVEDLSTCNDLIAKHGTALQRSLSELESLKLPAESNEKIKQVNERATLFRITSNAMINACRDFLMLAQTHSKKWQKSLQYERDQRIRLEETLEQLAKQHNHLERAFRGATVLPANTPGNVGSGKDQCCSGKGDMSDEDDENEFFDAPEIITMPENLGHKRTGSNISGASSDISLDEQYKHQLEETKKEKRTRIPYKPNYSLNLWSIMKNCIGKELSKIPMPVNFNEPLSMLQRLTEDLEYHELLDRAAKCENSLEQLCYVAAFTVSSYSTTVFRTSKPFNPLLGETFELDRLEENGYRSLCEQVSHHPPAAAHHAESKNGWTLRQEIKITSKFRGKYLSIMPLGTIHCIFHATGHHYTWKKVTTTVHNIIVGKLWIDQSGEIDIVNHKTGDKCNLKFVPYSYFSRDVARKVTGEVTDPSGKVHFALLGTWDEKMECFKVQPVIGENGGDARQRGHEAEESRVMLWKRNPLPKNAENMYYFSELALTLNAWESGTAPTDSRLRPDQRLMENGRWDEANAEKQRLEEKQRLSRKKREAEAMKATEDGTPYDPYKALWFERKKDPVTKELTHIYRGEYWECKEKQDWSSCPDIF
UniProt Q8NC60, sequence (Q8NC60 whole entry, looked up): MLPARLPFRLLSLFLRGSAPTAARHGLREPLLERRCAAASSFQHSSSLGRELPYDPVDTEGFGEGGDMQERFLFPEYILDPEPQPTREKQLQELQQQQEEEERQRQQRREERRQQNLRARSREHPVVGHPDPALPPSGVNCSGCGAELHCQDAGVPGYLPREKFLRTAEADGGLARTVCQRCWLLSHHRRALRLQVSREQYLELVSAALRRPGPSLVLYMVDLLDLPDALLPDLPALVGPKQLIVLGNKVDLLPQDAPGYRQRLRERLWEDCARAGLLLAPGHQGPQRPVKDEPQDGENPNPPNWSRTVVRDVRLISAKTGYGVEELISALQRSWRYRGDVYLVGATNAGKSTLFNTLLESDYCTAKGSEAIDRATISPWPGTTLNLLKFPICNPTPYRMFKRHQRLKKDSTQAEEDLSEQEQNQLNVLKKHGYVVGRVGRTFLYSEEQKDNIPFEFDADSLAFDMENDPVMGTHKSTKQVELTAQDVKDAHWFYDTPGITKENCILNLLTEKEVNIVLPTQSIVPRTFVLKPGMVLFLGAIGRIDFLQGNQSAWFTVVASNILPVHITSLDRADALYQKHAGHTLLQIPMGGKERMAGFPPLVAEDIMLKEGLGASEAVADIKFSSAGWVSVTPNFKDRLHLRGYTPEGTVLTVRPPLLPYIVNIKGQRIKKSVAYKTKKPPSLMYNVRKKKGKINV
UniProt Q8TDX7, sequence (Q8TDX7 whole entry, looked up): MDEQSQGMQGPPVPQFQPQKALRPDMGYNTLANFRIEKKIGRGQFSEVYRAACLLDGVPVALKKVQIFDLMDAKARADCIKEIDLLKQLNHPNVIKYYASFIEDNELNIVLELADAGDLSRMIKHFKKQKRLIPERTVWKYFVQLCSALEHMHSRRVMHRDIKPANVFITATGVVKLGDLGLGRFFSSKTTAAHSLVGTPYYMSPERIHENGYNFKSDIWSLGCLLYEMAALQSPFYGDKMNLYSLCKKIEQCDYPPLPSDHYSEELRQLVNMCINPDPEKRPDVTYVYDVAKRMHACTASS
UniProt Q4G0N4, sequence (Q4G0N4 whole entry, looked up): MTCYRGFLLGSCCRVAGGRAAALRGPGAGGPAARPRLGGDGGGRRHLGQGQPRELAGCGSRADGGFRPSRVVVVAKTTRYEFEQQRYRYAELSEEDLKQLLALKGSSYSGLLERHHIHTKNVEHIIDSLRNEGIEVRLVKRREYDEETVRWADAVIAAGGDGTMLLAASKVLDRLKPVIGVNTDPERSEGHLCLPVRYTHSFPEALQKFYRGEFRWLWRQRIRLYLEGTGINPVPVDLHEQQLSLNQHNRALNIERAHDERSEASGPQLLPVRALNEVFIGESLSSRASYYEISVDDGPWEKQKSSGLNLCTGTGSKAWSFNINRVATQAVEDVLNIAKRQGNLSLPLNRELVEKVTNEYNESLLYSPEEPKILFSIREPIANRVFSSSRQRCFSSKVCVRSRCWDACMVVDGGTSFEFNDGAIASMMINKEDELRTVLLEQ
UniProt Q9UDX5, sequence (Q9UDX5 whole entry, looked up): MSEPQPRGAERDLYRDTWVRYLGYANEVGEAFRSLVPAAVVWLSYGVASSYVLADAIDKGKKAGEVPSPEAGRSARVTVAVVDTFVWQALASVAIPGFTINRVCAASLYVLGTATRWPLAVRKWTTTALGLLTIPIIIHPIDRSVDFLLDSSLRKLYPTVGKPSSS

Target | log2 fold change [1] | log2 fold change [2] | log2 fold change [3] | log2 fold change [4] | log2 fold change [5]
NTPCR (UniProt Q9BSD7) | -0.015 | 0.067 | -0.015 | 0.034 | 0.029
NUDT5 (UniProt Q9UKK9) | 0.053 | -0.126 | -0.012 | -0.097 | -0.158
NIFK (UniProt Q9BYG3) | 0.065 | 0.07 | 0.015 | 0.056 | 0.047
NTMT1 (UniProt Q9BV86) | -0.01 | -0.036 | -0.019 | 0.02 | 0.098
NOC2L (UniProt Q9Y3T9) | 0.004 | -0.019 | 0.009 | 0.324 (active) | -0.012
OPA1 isoform 2 (UniProt O60313) | -0.048 | 0.021 | 0.038 | 0.005 | 0.084
OSBP (UniProt P22059) | 0.007 | 0.048 | 0.036 | -0.009 | 0.039
NCOR2 (UniProt C9J0Q5) | 0.045 | 0.033 | -0.031 | 0.048 | -0.006
MYCBP2 (UniProt O75592) | -0.006 | -0.003 | 0.017 | 0.005 | -0.005
NOB1 (UniProt Q9ULX3) | 0.004 | -0.051 | 0.038 | -0.021 | 0.13
NUP188 (UniProt Q5SRE5) | -0.044 | -0.009 | 0 | -0.001 | 0.016
MTA3 (UniProt Q9BTC8) | -0.006 | -0.047 | 0.002 | 0.014 | -0.001
NPLOC4 isoform 2 (UniProt Q8TAT6) | 0.035 | 0.017 | 0.025 | -0.012 | -0.064
OSBPL3 isoform 2 (UniProt Q9H4L5) | -0.02 | -0.018 | 0.043 | -0.017 | 0.004
OAT (UniProt P04181) | 0.029 | 0.031 | 0.038 | 0.034 | -0.018
MTFP1 (UniProt Q9UDX5) | 0.005 | -0.058 | 0.03 | 0.079 | -0.222
NARS2 (UniProt Q96I59) | 0.013 | 0.024 | 0.092 | 0.053 | -0.05
OTC (UniProt P00480) | -0.11 | 0.131 | -0.028 | -0.38 | -2.16 (active)
NUP93 (UniProt Q8N1F7) | -0.054 | -0.017 | -0.006 | 0.007 | 0.031
PAFAH1B3 (UniProt Q15102) | 0 | 0.042 | 0.045 | 0.047 | 0.014
OGFR (UniProt Q9NZT2) | -0.016 | 0.001 | 0.012 | -0.038 | 0.088
NFKBIB (UniProt Q15653) | 0.068 | 0 | 0.014 | 0.055 | -0.185
NEXN (UniProt Q0ZGT2) | -0.31 | 0.335 | 0.271 | -0.083 | -0.22
NEBL (UniProt O76041) | -0.074 | 0.011 | 0.047 | 0.043 | 0.014
NOSIP (UniProt Q9Y314) | 0.018 | -0.005 | -0.018 | 0.019 | 0.012
NEDD8 (UniProt Q15843) | 0.051 | -0.014 | -0.047 | 0.002 | 0.085
NBN (UniProt O60934) | 0.074 | 0.046 | 0.003 | -0.011 | 0.059

Target | log2 fold change [1] | log2 fold change [2] | log2 fold change [3] | log2 fold change [4] | log2 fold change [5]
MRPL58 (UniProt Q14197) | 0.011 | 0.029 | 0.075 | -0.002 | 0.081
MTA2 (UniProt O94776) | 0 | 0.015 | -0.004 | 0.015 | 0.031
MTHFD1L (UniProt B7ZM99) | -0.039 | 0.025 | 0.06 | 0.025 | 0.049
NOSTRIN (UniProt Q8IVI9) | -0.061 | 0.039 | 0.017 | -0.092 | 0.017
NDUFS1 isoform 2 (UniProt P28331) | 0.009 | -0.003 | 0.022 | 0.013 | 0.035
MRPS12 (UniProt O15235) | 0 | 0.019 | 0.053 | 0.039 | 0.026
NEK7 (UniProt Q8TDX7) | 0.03 | -0.032 | -0.004 | -0.076 | 0.026
NONO (UniProt Q15233) | -0.047 | 0.02 | 0.015 | 0.026 | 0.074
NADK2 (UniProt Q4G0N4) | 0.057 | 0.007 | -0.006 | 0.045 | -0.012
NOA1 (UniProt Q8NC60) | -0.087 | 0.099 | 0.023 | -0.014 | -0.07
MRPL51 (UniProt Q4U2R6) | -0.001 | -0.053 | 0.043 | 0.066 | -0.109
NCAPG2 (UniProt Q86XI2) | -0.074 | -0.04 | 0.019 | 0.025 | 0.001
PANK1 (UniProt Q8TE04) | -0.071 | -0.056 | 0.178 | -0.077 | 0.076
PAK1 (UniProt Q13153) | 0.029 | -0.009 | -0.011 | 0.015 | -0.126
NBEAL2 (UniProt Q6ZNJ1) | -0.047 | 0.055 | 0.015 | -0.029 | 0.044
NUP98 (UniProt P52948) | -0.018 | -0.03 | 0.037 | 0.052 | -0.003
NCAPD2 (UniProt Q15021) | -0.023 | 0.028 | 0.026 | 0.008 | 0.022
MYCBP (UniProt Q99417) | 0.043 | -0.087 | -0.013 | -0.022 | -0.27
NAA38 isoform 2 (UniProt Q9BRA0) | -0.002 | 0.02 | 0.063 | -0.005 | -0.344 (active)
PARP14 (UniProt Q460N5) | 0.021 | -0.003 | 0.063 | -0.028 | -0.045
ORC5 (UniProt O43913) | -0.037 | -0.022 | 0.029 | 0.003 | 0.021
MT-CYB (UniProt P00156) | 0.062 | -0.091 | -0.052 | -0.132 | -0.468
OGFOD2 (UniProt Q6N063) | -0.079 | 0.049 | -0.07 | 0.033 | 0.076
OLA1 (UniProt Q9NTK5) | -0.001 | 0.04 | 0 | 0.011 | 0.022
MSH6 (UniProt P52701) | -0.021 | 0.01 | 0.034 | 0.006 | 0.014
MYO1C (UniProt O00159) | -0.025 | -0.038 | -0.051 | -0.025 | 0.033
